# Measured values: PubChem BioAssay
# Values joined by “and” are separate entries in the source; they are usually repeats but may differ in a detail not shown here. Identical values can stand only once. Active and inactive are the calls of the source. Unless noted, no stated cut-off is given here; in the data, active means nuclear beta-catenin stimulation mostly above about 4.2% (no sharp cut-off); inactive means mostly below about 10%.
# Columns and labels:
# [1] = stimulators of nuclear beta-catenin in C2C12, primary screen, imaging, WNT3A-conditioned medium, mouse C2C12, NPC library (AID 1117326); details: stronger effect = higher value
# [2] = stimulators of insulin release from INS-1E, primary screen, cell-based, 5 mM glucose, NPC library (AID 1117329;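 active means compound raises insulin release from rat beta cells at 5 mM glucose, no numeric limit stated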); details: rat INS-1E insulin secretion, at 10 µM, stronger effect = higher value
# [3] = growth inhibition of GSK3B-pretreated HCT116 cells – cell-based, CellTiter-Glo, 0.2 to 20 µM (AID 1117336;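 active means compounds lowering colon cancer cell viability after pretreatment blocking the GSK3B kinase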); details: HCT116 viability after GSK3B inhibitor, at 20 µM, stronger effect = higher value
# [4] = inhibition of endothelial tube formation, primary screen, imaging, VEGF stimulated, CD31 staining, tube area, NPC library (AID 1117340;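 active means compound that reduces growth-factor-driven endothelial tube area in a mixed cell culture, no cutoff stated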); details: VEGF-stimulated ADSC/ECFC co-culture, at 10 µM, stronger effect = higher value
# [5] = glucagon-like peptide 1 release enhancers, primary assay, NCI-H716 cell line, NPC library (AID 1117341;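 active means compound raises GLP1 secretion from the human gut endocrine cells, with no numeric limit stated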); details: NCI-H716 cells, at 10 µM, stronger effect = higher value
# [6] = HCT116 colon cancer cell growth inhibition, primary screen, CellTiter-Glo luminescence, NPC library (AID 1117342;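 active means compounds that lower survival of HCT116 colon cancer cells in the luminescence readout, no numeric limit stated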); details: at 20 µM (top of the series)
# [7] = CellTiter-Glo luminescent readout of SW480 viability loss, NPC library primary (AID 1117343;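 active means compounds that lower viability of the colon cancer cells in the luminescence readout, with no numeric limit stated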); details: CellTiter-Glo luminescence; at 20 µM (top of the series)
# [8] = decreased DLD-1 cellular survival, CellTiter-Glo luminescent readout, NPC compound collection, primary HTS (AID 1117346;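 active means compounds that lower survival of DLD-1 colon cancer cells in the luminescence readout, no cutoff given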); details: DLD-1 viability, CellTiter-Glo luminescence; at 20 µM (top of the series)
# [9] = molecular target: 6-phosphogluconate dehydrogenase, decarboxylating (Homo sapiens) (UniProt P52209); assay: 6PGD enzyme inhibitors, primary screen, biochemical, human, recombinant enzyme, NADPH absorbance (AID 1159550;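 active means at least 20% inhibition of 6-phosphogluconate dehydrogenase activity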); details: recombinant 6PGD, NADPH absorbance 341 nm; at 10 µM; stronger effect = higher value
# [10] = differential killing of epithelial or mesenchymal cells, primary screen, imaging, PC-3E GFP, TEM4-18 mCherry, co-culture (AID 1345086;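 active means compounds killing one labelled cell type while sparing the other, by normalised counts and ratio limits, not self-fluorescent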;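 on all read-outs here: cells exposed to compound for 72 h before imaging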;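 on red/green cell ratio (normalised): normalised mesenchymal count divided by normalised epithelial count so high means epithelial killing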); details: imaging cell counts, at 1 µM; for red/green cell ratio (normalised): actives lie on both sides
# [11] = test system: Aerobactin synthetase IucA (Klebsiella pneumoniae hvKP1); assay: Biochemical IucA enzyme inhibition primary screen of the Spectrum library (AID 1346200; call rule not given here;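 further: 100% = wells without compound and 0% = wells lacking enzyme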); details: malachite green pyrophosphate, A620, at 8 µM, stronger effect = lower value
# [12] = sensitizers of A549 cells to miR-34 induction, primary screen, imaging, A549 dox-inducible miR-34, nuclei and caspase counts (AID 1347080;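 active means compounds whose cell count with miR-34 switched on is under 0.7 times the count with it off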); details: A549 miR-34 inducible, Hoechst nuclei count, 48 h
# [13] = suppressors of polyQ aggregation in yeast, 75Q-TubU reporter (AID 1593); details: Yeast 75Q polyglutamine aggregation reporter
# [14] = inhibitors of mitochondrial cytochrome c release, biochemical, purified mitochondria (AID 1603); details: stronger effect = lower value;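 further: mouse liver mitochondria challenged with calcium chloride; signal normalized to the plate average as 100%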
# [15] = inhibitors of polyQ protein aggregation (AID 1604); details: polyglutamine-induced protein aggregation inhibition assay; stronger effect = higher value; tested at 2.5 µM
# [16] = liver-stage malaria parasite growth inhibition, primary screen, cell-based, HepG2, luciferase luminescence, HepG2 viability (AID 624349; in the data active means parasite load remaining mostly below about 12%, no sharp cut-off; inactive means mostly above about 10%;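 further: 100% = mean of DMSO negative control wells on the same plate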); details: P. berghei liver stage in HepG2, luciferase luminescence, concentration not given here; parasite load remaining: stronger effect = lower value; viability: measured here: HepG2 viability without parasites
# [17] = molecular target: NAD(+) hydrolase SARM1 (Homo sapiens) (UniProt Q6SZW1); assay: SARM1 TIR NADase inhibitors, cell lysate, NAD-Glo luminescence (AID 1508614;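 active means compound whose remaining NAD level is above about 45 nM, limit read from the data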); details: SAM-TIR HEK293T lysate NADase, at 1 µM, stronger effect = higher value
# [18] = molecular target: Mitogen-activated protein kinase 7 (Homo sapiens) (UniProt Q13164); assay: ERK5 transactivation activators in reporter cells, primary screen, cell-based, HTS (AID 1508626;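 active means luciferase signal above three times the same-plate solvent-only control wells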;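 further: luciferase driven by Gal4-ERK5 fusion binding five Gal4 sites before minimal TATA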); details: HeLa Gal4-ERK5 transactivation, 18 h, at 5 µM, stronger effect = higher value
# [19] = measured here: epithelial PC-3E GFP cell survival
# [20] = measured here: mesenchymal TEM4-18 mCherry cell survival
# [21] = measured here: relative caspase fold change +Dox/-Dox
# [22] = measured here: total cells with miR-34 induction, stronger effect = lower value
# [23] = measured here: total cells without miR-34 induction
# Chain of 6-phosphogluconate dehydrogenase, decarboxylating (Homo sapiens) (P52209 whole entry, looked up): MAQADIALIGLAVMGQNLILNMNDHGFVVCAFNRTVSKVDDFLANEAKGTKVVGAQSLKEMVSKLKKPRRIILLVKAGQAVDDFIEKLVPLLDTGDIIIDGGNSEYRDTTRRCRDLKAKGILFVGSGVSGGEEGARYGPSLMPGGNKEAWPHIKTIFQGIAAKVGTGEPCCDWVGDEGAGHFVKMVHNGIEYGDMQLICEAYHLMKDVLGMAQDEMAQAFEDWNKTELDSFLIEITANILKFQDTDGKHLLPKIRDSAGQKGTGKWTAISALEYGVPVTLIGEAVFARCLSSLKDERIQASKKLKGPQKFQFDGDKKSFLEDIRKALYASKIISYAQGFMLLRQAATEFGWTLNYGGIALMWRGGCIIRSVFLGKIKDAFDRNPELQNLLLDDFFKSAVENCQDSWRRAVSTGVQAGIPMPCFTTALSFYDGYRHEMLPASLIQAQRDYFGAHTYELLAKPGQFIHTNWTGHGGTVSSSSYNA
# Chain of NAD(+) hydrolase SARM1 (Homo sapiens) (Q6SZW1 whole entry, looked up, the tested form may be a part): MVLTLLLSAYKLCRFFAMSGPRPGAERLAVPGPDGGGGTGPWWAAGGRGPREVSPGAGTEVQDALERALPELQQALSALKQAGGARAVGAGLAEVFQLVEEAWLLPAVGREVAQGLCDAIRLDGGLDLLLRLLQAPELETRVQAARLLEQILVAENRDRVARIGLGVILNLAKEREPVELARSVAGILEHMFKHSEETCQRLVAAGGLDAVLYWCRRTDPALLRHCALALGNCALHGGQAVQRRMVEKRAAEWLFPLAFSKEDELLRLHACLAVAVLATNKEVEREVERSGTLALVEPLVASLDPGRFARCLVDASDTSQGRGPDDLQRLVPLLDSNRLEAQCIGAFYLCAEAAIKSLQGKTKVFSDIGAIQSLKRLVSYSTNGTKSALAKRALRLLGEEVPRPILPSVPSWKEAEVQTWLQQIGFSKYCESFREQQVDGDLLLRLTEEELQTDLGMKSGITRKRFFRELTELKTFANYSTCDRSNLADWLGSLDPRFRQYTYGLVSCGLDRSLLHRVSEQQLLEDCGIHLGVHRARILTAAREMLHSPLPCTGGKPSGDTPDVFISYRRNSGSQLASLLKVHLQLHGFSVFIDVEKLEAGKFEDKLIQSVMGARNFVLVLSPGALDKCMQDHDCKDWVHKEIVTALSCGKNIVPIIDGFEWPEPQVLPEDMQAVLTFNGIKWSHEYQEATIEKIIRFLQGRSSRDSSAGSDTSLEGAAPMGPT
# Chain of Mitogen-activated protein kinase 7 (Homo sapiens) (Q13164 whole entry, looked up, the tested form may be a part): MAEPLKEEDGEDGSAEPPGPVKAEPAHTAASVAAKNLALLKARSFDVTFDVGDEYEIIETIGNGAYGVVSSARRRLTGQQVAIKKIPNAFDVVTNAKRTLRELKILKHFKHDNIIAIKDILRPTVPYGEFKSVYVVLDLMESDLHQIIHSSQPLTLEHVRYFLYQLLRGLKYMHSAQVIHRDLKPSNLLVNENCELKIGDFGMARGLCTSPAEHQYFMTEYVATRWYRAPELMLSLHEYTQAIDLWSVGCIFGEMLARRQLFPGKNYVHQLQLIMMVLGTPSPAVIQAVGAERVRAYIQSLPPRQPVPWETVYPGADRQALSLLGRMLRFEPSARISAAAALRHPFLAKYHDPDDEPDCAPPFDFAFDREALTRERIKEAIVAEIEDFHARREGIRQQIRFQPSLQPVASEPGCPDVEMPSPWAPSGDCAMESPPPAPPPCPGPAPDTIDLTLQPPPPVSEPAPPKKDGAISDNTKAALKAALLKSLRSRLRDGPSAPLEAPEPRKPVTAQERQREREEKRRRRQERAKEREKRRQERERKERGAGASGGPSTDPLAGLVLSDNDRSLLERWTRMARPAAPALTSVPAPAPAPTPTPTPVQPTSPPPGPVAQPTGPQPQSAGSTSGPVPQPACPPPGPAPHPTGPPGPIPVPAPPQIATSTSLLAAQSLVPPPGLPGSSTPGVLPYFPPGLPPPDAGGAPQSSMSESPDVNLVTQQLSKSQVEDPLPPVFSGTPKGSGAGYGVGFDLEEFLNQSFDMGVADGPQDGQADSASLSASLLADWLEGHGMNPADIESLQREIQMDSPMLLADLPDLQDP
smiles,measurement,setting,value
COP(=S)(OC)Oc1ccc(SC)c(C)c1,nuclear beta-catenin stimulation,[1]; at 10 µM,1.4% (inactive)
same,nuclear beta-catenin stimulation,"[1]; stimulation, at 2 µM",1.3%
same,insulin secretion stimulation,[2],-2.2% (inactive)
same,viability decrease,[3],16.1% (inactive)
same,tube area decrease,[4],13.4% (inactive)
same,GLP1 secretion stimulation,[5],-0.1% (inactive)
same,inhibition of viability,[6],-20.4% (inactive)
same,viability decrease (inhibition),[7],89.6% (active)
same,viability decrease (inhibition),[8],8.15% (inactive)
same,inhibition,[9],9.75% (inactive)
same,red/green cell ratio (normalised),[10],0.97 (inactive)
same,normalised cell number,[10]; [19],1.03
same,normalised cell number,[10]; [20],1
same,activity remaining,[11],92.7% (inactive)
same,fold change,[12]; stronger effect = lower value,0.917 (inactive)
same,fold change,[12]; [21],0.928
same,cell count,[12]; [22],9260
same,cell count,[12]; [23],10100
Oc1ccc(Cl)cc1,score,[13],0.2
same,cytochrome c release ratio,[14],0.97
same,inhibition of aggregation,[15],31.7%
same,parasite load remaining,[16],99.5% (inactive) and 63.2% (inactive)
same,viability,[16],70.5% and 93.7%
same,nuclear beta-catenin stimulation,[1]; at 10 µM,0.8% (inactive)
same,nuclear beta-catenin stimulation,"[1]; stimulation, at 2 µM",0.5%
same,insulin secretion stimulation,[2],-0.7% (inactive)
same,viability decrease,[3],21.3% (inactive)
same,tube area decrease,[4],12.2% (inactive)
same,GLP1 secretion stimulation,[5],0.3% (inactive)
same,inhibition of viability,[6],17.9% (inactive)
same,viability decrease (inhibition),[7],34.5% (inactive)
same,viability decrease (inhibition),[8],6.1% (inactive)
same,inhibition,[9],15% (inactive)
same,red/green cell ratio (normalised),[10],0.99 (inactive)
same,normalised cell number,[10]; [19],1.1
same,normalised cell number,[10]; [20],1.09
same,activity remaining,[11],115% (inactive)
same,fold change,[12]; stronger effect = lower value,0.923 (inactive)
same,fold change,[12]; [21],1.34
same,cell count,[12]; [22],11600
same,cell count,[12]; [23],12500
same,remaining NAD,[17],10 nM (inactive)
same,luciferase signal,[18],52 AU (inactive)
